Measured values as given in article PMC8384837, “Expanding the binding specificity for RNA recognition by a PUF domain”.

Target: PUM1 PUF domain R5-QRR (Homo sapiens, UniProt Q14671 828-1176, C1007Q;Q1011R)
Assay: yeast three-hybrid, YBZ-1, SC-Leu-His + 0.5 mM 3-AT, 4 days
Details: tags: N-Gal4 AD-HA kept; label: inside an RPR1-promoter hybrid RNA with tandem MS2 sites; ssRNA
How it was run: (§1)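 Each repeat of the Pumilio-1 PUF domain was randomized at its three base-contacting residues, and these libraries were co-expressed from a centromeric plasmid with matching RNA elements in strain YBZ-1. After four days on SC-Leu (input) or SC-Leu-His + 0.5 mM 3-AT (selection), the repeat regions were PCR-amplified and Illumina-sequenced. The interaction score compares variant frequency between input and selection as a log change, computed in log2 with a pseudocount of 1 for absent variants.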

Chain of PUM1 PUF domain R5-QRR (Q14671 828-1176 C1007Q/Q1011R): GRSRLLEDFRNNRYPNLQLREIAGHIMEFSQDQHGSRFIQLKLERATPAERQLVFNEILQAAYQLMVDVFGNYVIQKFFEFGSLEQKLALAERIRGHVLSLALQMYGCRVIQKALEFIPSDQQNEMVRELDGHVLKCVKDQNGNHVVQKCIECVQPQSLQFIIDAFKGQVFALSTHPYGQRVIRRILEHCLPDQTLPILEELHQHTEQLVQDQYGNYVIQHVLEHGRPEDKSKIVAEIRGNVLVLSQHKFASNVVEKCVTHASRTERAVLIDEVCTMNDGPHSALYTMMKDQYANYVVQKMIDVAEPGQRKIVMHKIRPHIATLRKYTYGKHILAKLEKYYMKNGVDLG

Row | Sequence | binding signal
1 | GGCUAGAACUAGUGGAUCCCCCGGCGCCCGGCGGCUCGAGCCCGGGUAAGUGUCAAUAGUCUGCAUGCCGCCGGGCGCCAUGCCUGCAGGUCGACUCUAGAAAACAUG | 6.46 log2 enrichment (interaction score)
2 | GGCUAGAACUAGUGGAUCCCCCGGCGCCCGGCGGCUCGAGCCCGGGUAAGUGUAAAUAGUCUGCAUGCCGCCGGGCGCCAUGCCUGCAGGUCGACUCUAGAAAACAUG | 1.74 log2 enrichment (interaction score)
3 | GGCUAGAACUAGUGGAUCCCCCGGCGCCCGGCGGCUCGAGCCCGGGUAAGUGUUAAUAGUCUGCAUGCCGCCGGGCGCCAUGCCUGCAGGUCGACUCUAGAAAACAUG | 4.36 log2 enrichment (interaction score)
4 | GGCUAGAACUAGUGGAUCCCCCGGCGCCCGGCGGCUCGAGCCCGGGUAAGUGUGAAUAGUCUGCAUGCCGCCGGGCGCCAUGCCUGCAGGUCGACUCUAGAAAACAUG | 3 log2 enrichment (interaction score)

Target: PUM1 PUF domain R4-WAW (Homo sapiens, UniProt Q14671 828-1176, N971W;H972A;Q975W)
Assay: as above
Details: tags: N-Gal4 AD-HA kept; label: inside an RPR1-promoter hybrid RNA with tandem MS2 sites; ssRNA
How it was run: as §1

Chain of PUM1 PUF domain R4-WAW (Q14671 828-1176 N971W/H972A/Q975W): as the sequence (Q14671 828-1176 C1007Q/Q1011R) above, with N144W, H145A, Q148W, Q180C, R184Q counted along it

Row | Sequence | binding signal
5 | GGCUAGAACUAGUGGAUCCCCCGGCGCCCGGCGGCUCGAGCCCGGGUAAGUGUACAUAGUCUGCAUGCCGCCGGGCGCCAUGCCUGCAGGUCGACUCUAGAAAACAUG | 2.47 log2 enrichment (interaction score)
6 | GGCUAGAACUAGUGGAUCCCCCGGCGCCCGGCGGCUCGAGCCCGGGUAAGUGUAAAUAGUCUGCAUGCCGCCGGGCGCCAUGCCUGCAGGUCGACUCUAGAAAACAUG | 5.21 log2 enrichment (interaction score)
7 | GGCUAGAACUAGUGGAUCCCCCGGCGCCCGGCGGCUCGAGCCCGGGUAAGUGUAUAUAGUCUGCAUGCCGCCGGGCGCCAUGCCUGCAGGUCGACUCUAGAAAACAUG | 4.31 log2 enrichment (interaction score)

Target: PUM1 PUF domain R5-KQL (Homo sapiens, UniProt Q14671 828-1176, C1007K;R1008Q;Q1011L)
Assay: as above
Details: tags: N-Gal4 AD-HA kept; label: inside an RPR1-promoter hybrid RNA with tandem MS2 sites; ssRNA
How it was run: as §1

Chain of PUM1 PUF domain R5-KQL (Q14671 828-1176 C1007K/R1008Q/Q1011L): as the sequence (Q14671 828-1176 C1007Q/Q1011R) above, with Q180K, R181Q, R184L counted along it

Row | Sequence | binding signal
8 | GGCUAGAACUAGUGGAUCCCCCGGCGCCCGGCGGCUCGAGCCCGGGUAAGUGUCAAUAGUCUGCAUGCCGCCGGGCGCCAUGCCUGCAGGUCGACUCUAGAAAACAUG | 5.23 log2 enrichment (interaction score)
9 | GGCUAGAACUAGUGGAUCCCCCGGCGCCCGGCGGCUCGAGCCCGGGUAAGUGUAAAUAGUCUGCAUGCCGCCGGGCGCCAUGCCUGCAGGUCGACUCUAGAAAACAUG | 1.4 log2 enrichment (interaction score)
10 | GGCUAGAACUAGUGGAUCCCCCGGCGCCCGGCGGCUCGAGCCCGGGUAAGUGUUAAUAGUCUGCAUGCCGCCGGGCGCCAUGCCUGCAGGUCGACUCUAGAAAACAUG | 3.92 log2 enrichment (interaction score)
